Several values for one entry are separate records, joined by “and”; a condition that tells them apart may be missing. Equal values may be shown once. This is part of a sample that, as a whole, favours compounds with a hit. Of some 83,000 tested, about 20% had one in any assay.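 Growth was measured after 48 h exposure to one concentration of compound in 96-well plates. Values under 10 count as active.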 Some compounds were tested as several samples or in several runs, with calls that do not always agree. Activity calls are given as the source filed them.
Key:
Test in all cases: NCI-60 one-dose screen, 48 h (100 = growth as untreated, 0 = no growth, -100 = all killed)
Settings in all cases: 10 µM unless noted
[1] = test system: SK-MEL-2 melanoma
[2] = test system: EKVX NSCLC
[3] = test system: SN12C renal
[4] = test system: UO-31 renal
[5] = test system: TK-10 renal
[6] = test system: ACHN renal
[7] = test system: CAKI-1 renal
[8] = test system: A498 renal
[9] = test system: CCRF-CEM leukemia
[10] = test system: MOLT-4 leukemia
[11] = test system: SR leukemia
[12] = test system: RPMI-8226 leukemia
[13] = test system: OVCAR-8 ovarian
[14] = test system: OVCAR-5 ovarian
[15] = test system: SK-OV-3 ovarian
[16] = test system: IGROV1 ovarian
[17] = test system: OVCAR-3 ovarian
[18] = test system: HS 578T breast
[19] = test system: NCI/ADR-RES ovarian
[20] = test system: OVCAR-4 ovarian

Measured: growth

Clc1ccc(NC(Nc2ccc(Cl)cc2)C(Cl)(Cl)Cl)cc1
inactive: [1] 85.6% and 95.8% | [2] 85.7% and 99.3% | [3] 84% and 111% | [4] 25.5% and 75.1% | [5] 110% and 92.3% | [6] 41.6% | [7] 66% | [8] 107% and 101% | [9] 95% | [10] 70.3% and 89.5% | [11] 99.4% | [12] 95.9% | [13] 93.6% and 107% | [14] 79.9% and 100% | [15] 100% and 98% | [16] 75.3% and 103% | [17] 89% and 102% | [18] 109% | [19] 61.5% and 99.4%

CC(=O)c1ccc2c(c1)N(CCCN1CCN(CCO)CC1)c1ccccc1S2
active: [1] 2.74% and -42% | [11] -30.2%
60.4% (inactive) and 4.26% (active): [10]
inactive: [2] 83.9% and 60.6% | [3] 99% and 53.6% | [5] 86.4% and 27.5% | [6] 95.5% and 30.7% | [7] 77.3% and 15.7% | [8] 85.1% and 28.6% | [9] 80.8% and 16.2% | [12] 77.6% and 10.7% | [13] 82.5% and 72.9% | [14] 93% and 51.6% | [15] 152% and 50.5% | [17] 103% and 40.7% | [19] 95.6% and 45.8%
87.6% (inactive) and -20.1% (active): [18]
56.9% (inactive) and 2.41% (active): [4]

CCc1c(CC(=O)O)c2cc(C)ccc2n1Cc1ccc(Cl)cc1
inactive: [1] 103% and 90.9% | [2] 98.8% and 93.4% | [3] 91.1% and 82.4% | [4] 76.6% and 73.4% | [5] 99.7% and 262% | [6] 93.5% and 96.1% | [7] 90% | [8] 114% and 108% | [9] 97.4% and 106% | [10] 96.9% and 152% | [11] 91.5% and 146% | [12] 97.1% | [13] 82.9% and 100% | [14] 98.2% and 98.6% | [20] 85.5% and 105% | [15] 97.9% and 42.4% | [17] 93.8% and 110% | [18] 87.2% and 113% | [19] 98.4% and 98.7%

CCOc1ccc2cc(-c3nn(CC4CCNCC4)c4ncnc(N)c34)ccc2c1
inactive: [1] 108% | [2] 101% and 55.6% | [3] 82.9% and 28.9% | [4] 68.8% and 45.7% | [5] 77.1% and 80.5% | [6] 102% and 49.5% | [7] 95.4% and 81.9% | [8] 73% and 37% | [13] 92.1% and 58.5% | [20] 55.8% and 42.7% | [15] 91.7% and 45.9% | [16] 92.7% and 47.8% | [17] 101% and 74.7% | [18] 83.8% and 22.1% | [19] 99.5% and 93.5%
59.3% (inactive) and -25.2% (active): [11]
66.1% (inactive) and -12.1% (active): [10]
88.4% (inactive) and 9.5% (active): [9]
90.6% (inactive) and -13.2% (active): [12]

C#CCN(C)Cc1ccccc1
inactive: [1] 97.5% and 104% | [2] 104% and 95.2% | [3] 95.7% and 82.5% | [4] 87.2% and 93.2% | [5] 101% and 231% | [6] 97.5% and 105% | [7] 99% and 69.1% | [8] 126% and 96.3% | [9] 95.2% and 131% | [10] 106% and 101% | [11] 108% and 101% | [12] 98.2% and 107% | [13] 101% and 98% | [14] 116% | [15] 104% and 103% | [16] 103% and 120% | [17] 111% and 104% | [18] 119% and 96.1% | [19] 101% and 102%

CCOC(=O)Nc1ccc2c(c1)/C(=N\NC(N)=S)c1ccccc1-2
inactive: [1] 70.1% and 93.2% | [2] 68.3% and 70.8% | [3] 73.3% and 71.9% | [4] 68% and 82.5% | [5] 82.2% and 107% | [6] 56.8% and 68.7% | [7] 43% and 73.4% | [8] 46.6% and 65.5% | [9] 19.9% and 27.8% | [10] 46% and 41.8% | [11] 47.2% and 34.7% | [12] 22.3% | [13] 34.6% and 55.5% | [20] 61% and 77.1% | [15] 96.5% and 93.2% | [16] 93.5% and 103% | [17] 48% and 83.4% | [18] 69.9% and 92.9% | [19] 29.5% and 45.6%

O=C1C2=C(C(=O)c3ccccc31)C(O)(S(=O)(=O)O)C(O)(S(=O)(=O)O)C1N=CC=CC21 (centres undefined)
22.4% (inactive) and 3.66% (active): [17]
42.2% (inactive) and -0.599% (active): [4]
inactive: [1] 65.2% and 47.4% | [2] 36.4% and 30.5% | [3] 34.5% and 39.1% | [5] 71.8% and 68.1% | [6] 36.3% and 32.8% | [7] 21.9% and 15.8% | [8] 82.1% and 33.9% | [9] 25.1% and 41.9% | [10] 25.6% and 48.2% | [11] 12.6% and 61.2% | [12] 22.9% and 44.8% | [13] 24.3% and 10.6% | [14] 51.9% | [20] 28.7% and 24.3% | [15] 44.8% and 20.9% | [18] 13.3% | [19] 11.3%

Nc1nc(SC/C=C/CCl)c2[nH]cnc2n1
inactive: [1] 120% and 95% | [2] 95% and 98.7% | [3] 108% and 111% | [4] 87% and 94.3% | [5] 109% and 95% | [6] 110% and 101% | [7] 105% and 112% | [8] 83.6% and 91.6% | [9] 96.6% | [10] 97.1% and 76.3% | [11] 77.5% | [12] 100% | [13] 103% and 97.6% | [14] 109% and 101% | [15] 99.4% and 112% | [16] 114% and 97.3% | [17] 117% and 120% | [18] 112% and 125%

CCN(CC)CCNc1ccc(C)c2sc3ccccc3c(=O)c12 (tested in a mixture with another compound)
10.1% (inactive) and -9.01% (active): [12]
active: [4] -4.88% and 2.67% | [16] -29.6% and 3.62%
inactive: [1] 59.2% and 86.4% | [2] 68.6% and 86.6% | [3] 35.1% and 36.4% | [5] 23.1% and 50% | [6] 16.7% and 10.4% | [7] 22.4% and 29.9% | [8] 102% and 75.7% | [9] 55.7% and 29.3% | [13] 23.7% and 32.3% | [14] 48.8% and 51.6% | [20] 40.7% and 53.3% | [17] 58.9% and 62.8% | [18] 122% and 81.6% | [19] 43.1% and 43%
8.47% (active) and 20% (inactive): [11]
8.98% (active) and 26.9% (inactive): [10]
